Reference: the supplement of paper PMC11732987, “Enantioselective OTUD7B fragment discovery through chemoproteomics screening and high-throughput optimisation” (Communications Chemistry, 2025)

Tests used:
Assay in all cases: log2 ratio of Biotin-Ahx-Ub-VS probe labelling (fragment/DMSO); higher = less target engagement (more negative = stronger competition), active = hit call of the paper (q ≤ 0.05, log2 ratio ≤ -1)
Settings in all cases: compound concentration: 200 uM; treatment time: 3 h
[1] = molecular target: T1, USP19 (UniProt O94966)
T1 sequence (whole entry): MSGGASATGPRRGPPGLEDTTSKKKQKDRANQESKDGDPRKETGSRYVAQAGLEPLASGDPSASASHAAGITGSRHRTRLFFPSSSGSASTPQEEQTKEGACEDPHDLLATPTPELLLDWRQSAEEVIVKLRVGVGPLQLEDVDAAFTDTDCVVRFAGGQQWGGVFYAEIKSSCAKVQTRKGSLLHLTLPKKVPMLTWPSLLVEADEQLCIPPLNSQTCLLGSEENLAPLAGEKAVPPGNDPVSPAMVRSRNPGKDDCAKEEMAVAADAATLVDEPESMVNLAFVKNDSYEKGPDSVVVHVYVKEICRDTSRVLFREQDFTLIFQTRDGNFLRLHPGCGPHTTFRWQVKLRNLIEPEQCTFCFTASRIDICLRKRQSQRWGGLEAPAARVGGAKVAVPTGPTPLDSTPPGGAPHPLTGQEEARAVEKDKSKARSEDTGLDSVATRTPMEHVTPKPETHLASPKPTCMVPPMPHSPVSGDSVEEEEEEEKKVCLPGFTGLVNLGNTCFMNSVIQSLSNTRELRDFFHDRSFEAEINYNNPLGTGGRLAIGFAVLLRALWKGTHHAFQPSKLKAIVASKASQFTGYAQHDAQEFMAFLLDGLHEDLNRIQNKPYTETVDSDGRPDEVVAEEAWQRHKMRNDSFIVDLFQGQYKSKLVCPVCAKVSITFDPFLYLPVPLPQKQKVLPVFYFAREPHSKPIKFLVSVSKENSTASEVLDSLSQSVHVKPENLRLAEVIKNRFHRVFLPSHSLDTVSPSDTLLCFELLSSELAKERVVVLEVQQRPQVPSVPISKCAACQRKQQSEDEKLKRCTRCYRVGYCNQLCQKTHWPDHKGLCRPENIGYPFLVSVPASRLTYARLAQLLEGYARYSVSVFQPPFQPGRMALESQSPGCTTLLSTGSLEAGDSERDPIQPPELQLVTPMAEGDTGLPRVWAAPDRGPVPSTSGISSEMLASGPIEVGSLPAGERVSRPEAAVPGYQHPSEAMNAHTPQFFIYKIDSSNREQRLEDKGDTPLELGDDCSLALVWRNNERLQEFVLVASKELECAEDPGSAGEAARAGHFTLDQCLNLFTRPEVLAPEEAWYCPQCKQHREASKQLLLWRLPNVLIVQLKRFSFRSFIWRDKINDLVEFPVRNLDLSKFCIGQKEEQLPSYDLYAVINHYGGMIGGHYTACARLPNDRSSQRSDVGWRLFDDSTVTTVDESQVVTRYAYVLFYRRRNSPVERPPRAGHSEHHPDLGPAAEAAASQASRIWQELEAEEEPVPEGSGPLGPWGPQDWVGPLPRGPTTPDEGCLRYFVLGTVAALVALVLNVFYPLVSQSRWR
How it was run: (§1)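 HEK293T lysate (495 µg per sample, in Tris/CHAPS/IGEPAL buffer with protease inhibitors) was treated in triplicate with fragment at 200 µM or with DMSO for 3 h. It was then treated with Biotin-Ahx-Ub-VS (0.5 µM final) for 1 h. Labelled DUBs were NeutrAvidin-enriched, digested with LysC and trypsin, and run by diaPASEF LC-MS/MS. Spectronaut label-free quantities were global-median-normalised. Values are average log2 ratios fragment/DMSO by unpaired t-test, using proteins with ≥2 unique peptides.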

[2] = molecular target: USP24 (UniProt Q9UPU5)
USP24, sequence (Q9UPU5 whole entry): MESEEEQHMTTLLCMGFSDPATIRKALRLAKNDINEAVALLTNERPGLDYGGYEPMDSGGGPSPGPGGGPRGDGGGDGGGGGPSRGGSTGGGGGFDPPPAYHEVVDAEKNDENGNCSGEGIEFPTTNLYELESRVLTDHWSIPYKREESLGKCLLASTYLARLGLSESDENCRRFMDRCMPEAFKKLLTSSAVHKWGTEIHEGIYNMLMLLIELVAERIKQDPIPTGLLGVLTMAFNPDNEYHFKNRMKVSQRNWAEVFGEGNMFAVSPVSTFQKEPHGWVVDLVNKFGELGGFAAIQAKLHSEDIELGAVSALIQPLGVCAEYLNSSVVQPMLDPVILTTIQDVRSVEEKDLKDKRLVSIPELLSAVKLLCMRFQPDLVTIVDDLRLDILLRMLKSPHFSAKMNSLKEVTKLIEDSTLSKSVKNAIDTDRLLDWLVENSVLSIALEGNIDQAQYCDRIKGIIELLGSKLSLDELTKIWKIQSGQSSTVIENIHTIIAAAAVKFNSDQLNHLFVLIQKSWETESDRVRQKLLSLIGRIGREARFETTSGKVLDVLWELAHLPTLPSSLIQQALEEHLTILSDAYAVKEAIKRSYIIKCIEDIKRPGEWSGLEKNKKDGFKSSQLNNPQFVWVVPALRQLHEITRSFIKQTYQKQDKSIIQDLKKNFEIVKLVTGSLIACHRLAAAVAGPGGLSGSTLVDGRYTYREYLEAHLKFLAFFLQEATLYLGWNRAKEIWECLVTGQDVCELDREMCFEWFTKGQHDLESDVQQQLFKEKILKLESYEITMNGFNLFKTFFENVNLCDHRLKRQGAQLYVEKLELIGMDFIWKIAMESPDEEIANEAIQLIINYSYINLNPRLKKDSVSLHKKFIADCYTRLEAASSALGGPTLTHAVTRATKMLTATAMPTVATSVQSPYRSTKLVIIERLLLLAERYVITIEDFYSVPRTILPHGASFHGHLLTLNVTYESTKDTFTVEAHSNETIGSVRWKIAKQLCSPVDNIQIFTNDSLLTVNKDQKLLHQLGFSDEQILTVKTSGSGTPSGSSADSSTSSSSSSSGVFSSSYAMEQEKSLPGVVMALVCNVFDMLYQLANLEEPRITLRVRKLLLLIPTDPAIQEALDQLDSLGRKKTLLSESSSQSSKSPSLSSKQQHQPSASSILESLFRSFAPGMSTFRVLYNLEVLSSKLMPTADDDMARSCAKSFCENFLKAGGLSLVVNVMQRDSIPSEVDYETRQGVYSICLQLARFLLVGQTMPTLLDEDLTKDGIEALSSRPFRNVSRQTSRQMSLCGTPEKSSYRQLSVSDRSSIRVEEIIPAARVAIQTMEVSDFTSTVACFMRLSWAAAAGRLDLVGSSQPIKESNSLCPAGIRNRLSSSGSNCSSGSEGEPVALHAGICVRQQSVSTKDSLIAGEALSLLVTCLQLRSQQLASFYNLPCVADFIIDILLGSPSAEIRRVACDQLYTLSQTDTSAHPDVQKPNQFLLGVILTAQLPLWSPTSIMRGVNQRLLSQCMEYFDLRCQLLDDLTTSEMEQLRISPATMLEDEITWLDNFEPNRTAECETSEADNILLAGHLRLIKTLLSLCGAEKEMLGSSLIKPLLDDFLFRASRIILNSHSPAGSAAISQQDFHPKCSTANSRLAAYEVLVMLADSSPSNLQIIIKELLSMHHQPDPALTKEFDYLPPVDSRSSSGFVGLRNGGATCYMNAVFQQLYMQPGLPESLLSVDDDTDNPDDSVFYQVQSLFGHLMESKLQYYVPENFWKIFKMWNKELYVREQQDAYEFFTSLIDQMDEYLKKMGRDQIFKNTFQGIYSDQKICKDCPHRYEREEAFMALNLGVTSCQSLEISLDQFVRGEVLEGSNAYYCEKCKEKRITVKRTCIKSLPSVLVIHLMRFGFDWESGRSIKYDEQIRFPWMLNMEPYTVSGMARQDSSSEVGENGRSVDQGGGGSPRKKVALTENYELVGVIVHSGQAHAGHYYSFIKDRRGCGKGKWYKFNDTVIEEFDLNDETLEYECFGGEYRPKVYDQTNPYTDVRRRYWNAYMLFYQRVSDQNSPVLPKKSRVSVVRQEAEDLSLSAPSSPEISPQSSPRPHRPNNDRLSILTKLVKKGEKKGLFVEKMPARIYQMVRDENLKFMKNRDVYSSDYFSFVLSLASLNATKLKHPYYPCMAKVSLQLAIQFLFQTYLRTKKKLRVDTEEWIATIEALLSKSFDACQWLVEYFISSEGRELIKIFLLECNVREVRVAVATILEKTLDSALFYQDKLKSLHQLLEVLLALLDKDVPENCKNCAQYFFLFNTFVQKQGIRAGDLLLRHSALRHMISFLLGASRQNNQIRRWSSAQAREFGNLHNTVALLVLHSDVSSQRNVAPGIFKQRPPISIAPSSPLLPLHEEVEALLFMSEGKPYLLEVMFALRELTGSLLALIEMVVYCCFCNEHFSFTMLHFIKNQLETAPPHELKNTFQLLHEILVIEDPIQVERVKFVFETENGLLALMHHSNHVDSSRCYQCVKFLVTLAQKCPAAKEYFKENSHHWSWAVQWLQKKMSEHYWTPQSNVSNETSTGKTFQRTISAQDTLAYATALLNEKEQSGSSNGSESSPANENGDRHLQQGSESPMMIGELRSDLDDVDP
How it was run: as §1

[3] = molecular target: T2, USP25 (UniProt Q9UHP3)
T2 sequence (whole entry): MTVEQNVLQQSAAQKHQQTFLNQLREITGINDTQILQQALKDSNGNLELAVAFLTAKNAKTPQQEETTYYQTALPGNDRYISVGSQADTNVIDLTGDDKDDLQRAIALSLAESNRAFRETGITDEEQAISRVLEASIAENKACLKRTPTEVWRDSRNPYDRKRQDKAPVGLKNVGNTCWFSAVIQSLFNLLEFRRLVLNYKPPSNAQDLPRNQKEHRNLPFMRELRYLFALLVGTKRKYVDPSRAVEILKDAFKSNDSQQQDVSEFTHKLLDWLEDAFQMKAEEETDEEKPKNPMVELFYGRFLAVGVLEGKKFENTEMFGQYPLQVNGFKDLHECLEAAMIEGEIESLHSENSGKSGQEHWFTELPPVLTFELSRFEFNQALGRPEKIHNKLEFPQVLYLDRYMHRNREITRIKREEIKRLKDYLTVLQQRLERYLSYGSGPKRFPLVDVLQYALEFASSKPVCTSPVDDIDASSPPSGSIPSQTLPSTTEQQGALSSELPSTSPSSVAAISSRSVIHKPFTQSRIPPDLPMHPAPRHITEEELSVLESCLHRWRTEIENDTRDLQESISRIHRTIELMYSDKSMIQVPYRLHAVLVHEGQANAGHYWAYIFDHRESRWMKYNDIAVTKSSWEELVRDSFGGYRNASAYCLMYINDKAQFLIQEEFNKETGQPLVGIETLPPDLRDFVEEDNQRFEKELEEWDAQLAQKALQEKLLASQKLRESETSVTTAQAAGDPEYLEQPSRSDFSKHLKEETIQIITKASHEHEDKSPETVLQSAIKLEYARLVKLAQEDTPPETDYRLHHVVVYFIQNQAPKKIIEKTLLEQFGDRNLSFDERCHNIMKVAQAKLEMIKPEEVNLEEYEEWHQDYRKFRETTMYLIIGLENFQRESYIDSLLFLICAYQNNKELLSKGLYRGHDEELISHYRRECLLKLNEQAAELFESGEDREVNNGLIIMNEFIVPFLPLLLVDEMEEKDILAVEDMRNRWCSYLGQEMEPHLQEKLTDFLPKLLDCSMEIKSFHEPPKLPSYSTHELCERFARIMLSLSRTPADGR
How it was run: as §1

[4] = molecular target: T3, USP28 (UniProt Q96RU2)
T3 sequence (whole entry): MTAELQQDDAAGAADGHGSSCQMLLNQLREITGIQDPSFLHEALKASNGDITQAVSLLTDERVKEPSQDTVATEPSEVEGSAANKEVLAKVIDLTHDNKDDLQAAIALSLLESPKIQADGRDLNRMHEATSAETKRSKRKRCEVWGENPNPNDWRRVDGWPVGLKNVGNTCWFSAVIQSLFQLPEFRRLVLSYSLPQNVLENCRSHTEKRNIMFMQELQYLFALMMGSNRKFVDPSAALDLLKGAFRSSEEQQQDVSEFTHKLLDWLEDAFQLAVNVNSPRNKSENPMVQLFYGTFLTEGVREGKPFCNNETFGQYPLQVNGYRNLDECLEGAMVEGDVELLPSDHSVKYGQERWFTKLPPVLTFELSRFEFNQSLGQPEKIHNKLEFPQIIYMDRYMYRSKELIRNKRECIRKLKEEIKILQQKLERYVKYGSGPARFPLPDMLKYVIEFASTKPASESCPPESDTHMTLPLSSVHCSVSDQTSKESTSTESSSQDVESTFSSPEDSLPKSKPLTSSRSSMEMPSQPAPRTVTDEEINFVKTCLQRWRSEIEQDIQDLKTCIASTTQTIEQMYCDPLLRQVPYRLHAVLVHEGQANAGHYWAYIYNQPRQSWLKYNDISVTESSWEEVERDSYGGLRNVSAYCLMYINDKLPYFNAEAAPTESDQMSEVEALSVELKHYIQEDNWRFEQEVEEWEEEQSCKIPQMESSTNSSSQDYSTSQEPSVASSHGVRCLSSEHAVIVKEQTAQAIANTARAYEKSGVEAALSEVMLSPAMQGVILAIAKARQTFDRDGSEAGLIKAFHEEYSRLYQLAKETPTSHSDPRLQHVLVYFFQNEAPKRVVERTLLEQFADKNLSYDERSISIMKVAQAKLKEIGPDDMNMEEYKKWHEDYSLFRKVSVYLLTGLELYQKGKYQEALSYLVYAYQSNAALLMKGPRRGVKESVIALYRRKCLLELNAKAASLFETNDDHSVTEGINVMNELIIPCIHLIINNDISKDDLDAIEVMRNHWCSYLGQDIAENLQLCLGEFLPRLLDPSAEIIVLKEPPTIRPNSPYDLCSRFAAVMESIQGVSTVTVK
How it was run: as §1

Measured: log2 ratio of Biotin-Ahx-Ub-VS probe labelling

Cc1nc(-c2cccc(NC(=O)CCl)c2)cs1
inactive: [1] -0.375 | [2] -0.903 | [3] -0.554 | [4] -0.634
